TCR activator: T cell receptor activation; primary human leukocytes, anti-CD3, IL-2 HTRF, 48 h; Potency, µM (highest dose often 9.22 µM), without a hit: top-dose activation of IL-2 secretion, hits mostly activators; 330,000 tested, under 10 active; AID 504894; further: % of control where 0% means no effect
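TCR engagement came from a-CD3 beads alone, with compounds added to primary human leukocytes for 48 hr. Secreted IL-2 bridged europium cryptate- and d2-labelled anti-IL-2 antibodies, giving FRET emission at 665nm after 320nm excitation.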
A549 viability: kills or reduces viability of A549 cells in Nrf2 counter-screen; A549 ARE-Fluc cells, CellTiter-Fluor viability, 18-24 h; Potency, µM (highest dose often 46 µM), without a hit: at the top dose activity change, negative = cytotoxicity, usual class: inhibitors; 390,000 tested, 0.16% active; AID 504648; further: potency means the concentration at half of the fitted maximal effect; on the % scale 0 is the no-effect control and ±100 the full control effect
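A549 ARE_Fluc cells in 5% FBS OPTI-MEM were exposed to compounds in concentration-response for 18-24 h at 37 deg C. Viability was read by CellTiter-Fluor fluorescence (Ex 405/Em 525) after 30 min, before the luciferase read.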
Nrf2 inh: Nrf2 pathway inhibition; A549 ARE-Fluc reporter, luciferase luminescence, 18-24 h; Potency, µM (doses to about 46 µM), without a hit: at the top dose activity change, negative = inhibition, usual class: inhibitors; 360,000 tested, 2.1% active; AID 504444; further: potency means the concentration at half of the fitted maximal effect; on the % scale 0 is the no-effect control and ±100 the full control effect; nearly all actives have a fitted effect of over 60% in size
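In this cell-based qHTS, ARE-driven firefly luciferase in A549 cells reports Nrf2 activity; the luminescent signal after BugLite lysis is the measured value, with a prior CellTiter-Fluor read for cell health.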
Nrf2 ARE act: activates Nrf2 signaling | AREc32 ARE-luciferase reporter (MCF7-derived line), luminescence, 24 h | Potency, µM (doses to about 46.1 µM), without a hit: top-dose activation, most hits filed as activators | 410,000 tested, 0.31% active; further: potency means the concentration at half of the fitted maximal effect; % of control where 0% means no effect; nearly all actives have a fitted effect of over 65% in size
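AREc32 cells carrying an ARE-driven firefly luciferase reporter were seeded at 1000 cells/well in OPTI-MEM with 5% FBS, then exposed to compound for 24 hr at 37 deg C. Luminescence was read with Steady-Glo after 30 min at RT.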
CCT modulator: changes cytosolic chaperonin activity; purified chaperonin ATPase assay, HTRF ADP detection, 30 min; activity change, % (no concentration beside the values), hits read low; 360,000 tested, 0.3% active; AID 651819; in the data active means activity change below about -30%; further: on the % scale 0 is the no-effect control and ±100 the full control effect
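Nucleotide hydrolysis assay: TRiC at 20–40 nM final (set by batch activity) with 10 uM ATP, 30 min at 37 °C, in presence of 76 uM compound. Detection by competitive ADP HTRF, 30 min ambient.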
AT treatment: candidate therapy for ataxia-telangiectasia. 320,000 tested, 0.19% active. Potency, µM (highest dose often 57.5 µM), for the others: at the highest dose activation, actives largely listed as activators. F2112 A-T fibroblasts, KAP-1 phosphorylation AlphaLISA; neocarzinostatin DNA damage 30 min before lysis. AID 485349; further: potency means the concentration at half of the fitted maximal effect; % of control where 0% means no effect; nearly all actives have a fitted effect of over 45% in size
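ATM-like activity read as KAP-1 phosphorylation via AlphaLISA donor/acceptor antibody pairs after lysis and 6 hr at 25C. Cells were ATM-null patient fibroblasts (F2112, hTERT), dosed 60 min, then exposed to the DSB inducer NCS for 30 min.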
Active calls of the source: *; [ ] = another dose, or the depositor's remark. A selection: hits, their analogues and other compounds. The true share with any hit is near 2.6%. Unless noted, the call rests on the fitted dose curve; in most records, active means well fitted curve in the direction sought with a large enough effect; inconclusive means small, poorly fitted or top-dose-only effect, or another doubt; inactive means no such curve, though single readings can be large; an effect the other way counts as inactive or inconclusive.

CCCNS(=O)(=O)c1ccc(OCC(=O)N2CCN(Cc3ccc4c(c3)OCO4)CC2)cc1 was read as TCR activator 2%, A549 viability -13%, Nrf2 inh 8.2µM*, Nrf2 ARE act 0%, CCT modulator -2 and AT treatment -6%.
`O=C(C1CCN(S(=O)(=O)c2ccc(Br)s2)CC1)N1CCN(c2cccc(C(F)(F)F)c2)CC1` gave A549 viability -11%, Nrf2 inh 2.9µM* and Nrf2 ARE act 0%.
`O=C(NCc1ccc(Cl)cc1)C1CCN(C(=O)c2cnn(-c3ccccc3)c2-n2cccc2)CC1` gave A549 viability -20%, Nrf2 inh inconclusive and Nrf2 ARE act 7%.
For CCOP(=O)(OCC)c1nc(-c2ccc(Cl)cc2)oc1NCc1ccccc1 the results were TCR activator 4%, A549 viability -20%, Nrf2 inh inconclusive, Nrf2 ARE act 7%, CCT modulator -6 and AT treatment 14%.
`COc1ccc(C2C=C(c3ccccc3)Nc3nc(NC(=O)/C=C/c4ccccc4Cl)nn32)cc1` (centres undefined) gave A549 viability 6%, Nrf2 inh 4% and Nrf2 ARE act inconclusive.
Screening CCc1ccccc1NC(=O)C1CCCN(c2ncnc3onc(C)c23)C1 (centres undefined) returned A549 viability -13%, Nrf2 inh inconclusive and Nrf2 ARE act 1%.
For CCOc1ccc2nc(N=Nc3c(O)[nH]c(=O)[nH]c3=O)sc2c1 the results were TCR activator -12%, A549 viability inconclusive, Nrf2 inh -1%, Nrf2 ARE act 0%, CCT modulator -4 and AT treatment -5%.
For CCc1ccc(CNC(=O)c2ccc3c(c2)N=C(C)c2cc(C)ccc2S3)cc1 the results were A549 viability -4%, Nrf2 inh inconclusive and Nrf2 ARE act -1%.
CCN1C(=O)c2ccccc2Sc2ccc(C(=O)N3CCC4(CC3)OCCO4)cc21 was read as TCR activator 8%, A549 viability -4%, Nrf2 inh inconclusive, Nrf2 ARE act 1%, CCT modulator -1 and AT treatment -1%.
CCCOP(=O)(OCCC)c1nc(-c2ccccc2)oc1NCc1ccccc1 was read as TCR activator 0%[46.1 µM], A549 viability inconclusive, Nrf2 inh 18µM*, Nrf2 ARE act 7%, CCT modulator -1 and AT treatment 17%.
CC(O)(CS(=O)(=O)c1ccccc1)C(=O)Nc1ccc(C(F)(F)F)cc1 (centres undefined) was read as TCR activator 6%, A549 viability 8%, Nrf2 ARE act 0%, CCT modulator -1 and AT treatment -11%.
`Cc1ccc(C)c(OCC(=O)N2CCN(Cc3ccc4c(c3)OCO4)CC2)c1` gave A549 viability 2%, Nrf2 inh 1%, Nrf2 ARE act 0%, CCT modulator 0 and AT treatment 3%.
COc1ccc(C/C(=N\OC(C)=O)c2ccc(OC)cc2)cc1 was read as TCR activator -2%, A549 viability 3%, Nrf2 inh inconclusive, Nrf2 ARE act 4%, CCT modulator 2 and AT treatment 1%.
`CC1N(C)c2cc(NC(=O)c3ccco3)c(P(=O)(Nc3ccc([N+](=O)[O-])cc3)N3CCOCC3)cc2C1(C)C` (centres undefined) gave TCR activator 2%, A549 viability 21µM*, Nrf2 inh 16µM*, Nrf2 ARE act 4%, CCT modulator -1 and AT treatment 0%.
For COC(=O)C1=C(c2ccc(OCc3ccccc3)cc2)C[C@@H]2CC[C@H]1N2C(=O)NC1CCN(Cc2ccccc2)CC1 the results were TCR activator -6%, A549 viability 21µM*, Nrf2 inh 21µM*, Nrf2 ARE act -2%, CCT modulator 2 and AT treatment 0%.
`C[C@]12CCC3C(CC[C@H]4C[C@@H](O)CC[C@]34C)C1=CC[C@@H]2O` (some centres undefined) gave Nrf2 ARE act -1% and CCT modulator -35*.
O=C(Nc1ccc2nc(SCC(=O)N3CCCc4ccccc43)sc2c1)c1ccccc1F was read as A549 viability -16%, Nrf2 inh inconclusive and Nrf2 ARE act 0%.
`C[C@]12CCC3C(CC[C@H]4C[C@H](O)CC[C@]34C)C1C[C@H](O)[C@H]2O` (some centres undefined) gave TCR activator -8%, A549 viability 1%, Nrf2 inh -4%, Nrf2 ARE act 0% and CCT modulator -1.
CCOC(=O)CC1c2ccccc2-n2nncc2CN1Cc1ccc(OC)cc1 (centres undefined) was read as TCR activator 0%, A549 viability -11%, Nrf2 inh 23µM*, Nrf2 ARE act 0% and CCT modulator 2.
`CCOC(=O)CC1c2ccccc2-n2nncc2CN1C` (centres undefined) gave TCR activator 5%, A549 viability 7%, Nrf2 inh 0%, Nrf2 ARE act 0% and CCT modulator -86*.
`COC(=O)C1=C(c2ccc(-c3ccccc3)c(F)c2)C[C@@H]2CC[C@H]1N2C(=O)NC1CCCCC1` gave TCR activator 6%, A549 viability inconclusive, Nrf2 inh 18µM*, Nrf2 ARE act 0%, CCT modulator -2 and AT treatment -8%.
`COC(=O)C1=C(c2cccc(OCc3ccccc3)c2)C[C@@H]2CC[C@H]1N2C(=O)NCCOc1ccc(OC)cc1` gave TCR activator 3%, A549 viability -7%, Nrf2 inh 15µM*, Nrf2 ARE act 0%, CCT modulator -2 and AT treatment 2%.
For O=c1[nH]c(=S)[nH]c(O)c1N=Nc1ccc(SC(F)F)cc1 the results were TCR activator 2%, A549 viability 0%, Nrf2 inh 5%, Nrf2 ARE act 16µM*, CCT modulator -1 and AT treatment -9%.
N#CC(C#N)=NNc1ccc(-n2ccc(C(F)(F)F)n2)cc1 was read as TCR activator -6%, A549 viability inconclusive, Nrf2 inh 16µM*, Nrf2 ARE act 0%, CCT modulator 0 and AT treatment -20%.

Bioassay records (PubChem BioAssay)
